Records with an inconclusive call do not appear. Where a call stands in place of a potency, no number is given. Active and inactive are the calls of the source. Calls follow the shape of the dose curve; as a rule, active = well fitted inhibition curve with a large enough effect; inconclusive = small, poorly fitted or top-dose-only effect; inactive = flat fitted curve, though single readings scatter.

This note sets out measurements from PubChem BioAssay (NCATS).

One experiment relates to AS120. Kind of experiment: qHTS profiling for inhibitors of Plasmodium falciparum proliferation (AID 504749). Also: nearly all actives have a fitted effect of over 60% in size. The following applies: P. falciparum in erythrocytes, SYBR Green DNA, 72 h; series mostly up to 28.7 µM. Put shortly:
(§1)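 Parasite proliferation within erythrocytes, 72 h exposure. Endpoint: SYBR Green I fluorescence after overnight lysis at room temperature. Controls: 0.29 uM artemisinin, DMSO.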
With `CCN(CC)C(=O)c1cccnc1`, the Potency result was “inactive”.

Regarding `CNC(=O)C[C@@H](N)C(=O)N[C@@H](C(=O)N[C@@H]1C(=O)N2[C@@H]1SC(C)(C)[C@@H]2C(=O)O)c1ccc(O)cc1`, the Potency entry was “inactive”.

For the molecule `CCCCCCCCCCCCCCCCCC(=O)OCC(C)O` (stereo not drawn), the Potency result was “inactive”.

Regarding `NC(=S)NS(=O)(=O)c1ccc(N)cc1`, the Potency entry is “inactive”.

Turning to `N=C(N)n1cccn1`, the Potency result is “inactive”.

`Nc1ncnc2c1ncn2CCOCP(=O)(O)O`: the Potency result is “inactive”.

With `CCC(C(=O)NC(N)=O)c1ccccc1` (stereo not drawn), the Potency result was “inactive”.

`CC(C)CCC[C@@H](C)[C@H]1CC[C@H]2[C@@H]3CC=C4C[C@@H](O)CC[C@]4(C)[C@H]3CC[C@]12C`: the Potency result was “inactive”.

As to `CC1=CCC2CC1C2(C)C` (stereo not drawn), the Potency result was “inactive”.

Consider `NC(N)=O`, for which the Potency entry is “inactive”.

For the molecule `Cc1ncc(C[n+]2csc(CCOP(=O)(O)OP(=O)(O)O)c2C)c(N)n1`, the Potency entry was “inactive”.

In the case of `Nc1nc(=O)n([C@@H]2CS[C@H](CO)O2)cc1F`, the Potency result is “inactive”.

For the molecule `CCOC(=O)[C@@H](N)CS`, the Potency entry was “inactive”.

Regarding `OCC(O)CO`, the Potency entry is “inactive”.

Turning to `O=C1c2ccccc2C(=O)C1c1ccc(F)cc1`, the Potency result was “inactive”.

With `O=C(O)COc1ccccc1/C=N/NC(=O)c1ccncc1`, the Potency result is “inactive”.

`Cc1cccc(C)c1NC(=O)C1CCCCN1C` (stereo not drawn): the Potency entry was “inactive”.

In the case of `CCC(C)[C@@H](N)C(=O)O` (stereo partly drawn), the Potency result was “inactive”.

Take `CC(C)(Oc1ccc(C2CCCc3ccccc32)cc1)C(=O)O` (stereo not drawn): the Potency result is “inactive”.

Regarding `CC(CC=O)CCCC(C)(C)O` (stereo not drawn), the Potency result was “inactive”.

Take `S=C1SCN(Cc2ccccc2)CN1Cc1ccccc1`: the Potency result was “inactive”.

Take `CC(C)Cc1ccc([C@@H](C)C(=O)NS(C)(=O)=O)cc1`: the Potency entry was “inactive”.

As for `COc1cc2c(cc1OC)[C@@H](Cc1cc(OC)c(OC)c(OC)c1)[N+](C)(CCCOC(=O)CC/C=C/CCC(=O)OCCC[N+]1(C)CCc3cc(OC)c(OC)cc3[C@H]1Cc1cc(OC)c(OC)c(OC)c1)CC2` (stereo partly drawn), the Potency result is “inactive”.

Consider `COC(=O)CCC[N+](C)(C)C`, for which the Potency result was “inactive”.

As for `[O]=[Bi][O][Bi]=[O]`, the Potency entry was “inactive”.

For the molecule `C[C@]12CC[C@@H]3c4ccc(OC(=O)c5ccccc5)cc4CC[C@H]3[C@@H]1CC[C@@H]2O`, the Potency result was “inactive”.

Consider `Cc1ccc(C(C)(C)c2ccc(C)cc2)cc1`, for which the Potency result is “inactive”.

`FC(F)OC(Cl)C(F)(F)F` (stereo not drawn): the Potency entry is “inactive”.

As to `CC(CCc1ccc(O)cc1)NCC(O)c1ccc(O)cc1` (stereo not drawn), the Potency entry is “inactive”.

For `CC1=C(/C=C/C(C)=C/C=C/C(C)=C/C(=O)Oc2c(C)c(C)c3c(c2C)CC[C@@](C)(CCC[C@H](C)CCC[C@H](C)CCCC(C)C)O3)C(C)(C)CCC1`, the Potency entry is “inactive”.

As for `O=P(O)(O)OP(=O)(O)OP(=O)(O)O`, the Potency result was “inactive”.

On to `CO/N=C(\C(=O)N[C@@H]1C(=O)N2C(C(=O)[O-])=C(C[n+]3cccc4c3CCC4)CS[C@H]12)c1csc(N)n1`, for which the Potency entry was “inactive”.

In the case of `CCCCCCCCCCCC(=O)OCC(O)CO` (stereo not drawn), the Potency entry is “inactive”.

In the case of `CS(=O)(=O)OCC(O)C(O)COS(C)(=O)=O` (stereo not drawn), the Potency entry was “inactive”.

For the molecule `CC1=CC(=O)NS(=O)(=O)O1`, the Potency entry is “inactive”.

As for `O=C(O)CCCC/C=C(\c1ccccc1)c1cccnc1`, the Potency result was “inactive”.

In the case of `CCN(CC)C(=S)S`, the Potency entry was “inactive”.

Turning to `C[Se]CC[C@H](N)C(=O)O`, the Potency entry was “inactive”.

Consider `CC(C)[C@H](N)C(=O)OCC(CO)OCn1cnc2c(=O)[nH]c(N)nc21` (stereo partly drawn), for which the Potency entry is “inactive”.

The next experiment concerns ATS189. The experiment is described as above. Particulars: P. falciparum in erythrocytes, SYBR Green DNA, 72 h; series mostly up to 28.7 µM. Put shortly: as §1
Turning to `CCN(CC)C(=O)c1cccnc1`, the Potency entry is “inactive”.

Take `CNC(=O)C[C@@H](N)C(=O)N[C@@H](C(=O)N[C@@H]1C(=O)N2[C@@H]1SC(C)(C)[C@@H]2C(=O)O)c1ccc(O)cc1`: the Potency result was “inactive”.

Turning to `CCCCCCCCCCCCCCCCCC(=O)OCC(C)O` (stereo not drawn), the Potency entry was “inactive”.

In the case of `NC(=S)NS(=O)(=O)c1ccc(N)cc1`, the Potency entry was “inactive”.

Turning to `N=C(N)n1cccn1`, the Potency entry is “inactive”.

For the molecule `Nc1ncnc2c1ncn2CCOCP(=O)(O)O`, the Potency result was “inactive”.

Take `CCC(C(=O)NC(N)=O)c1ccccc1` (stereo not drawn): the Potency result is “inactive”.

Turning to `CC(C)CCC[C@@H](C)[C@H]1CC[C@H]2[C@@H]3CC=C4C[C@@H](O)CC[C@]4(C)[C@H]3CC[C@]12C`, the Potency result is “inactive”.

`CC1=CCC2CC1C2(C)C` (stereo not drawn): the Potency entry is “inactive”.

Consider `NC(N)=O`, for which the Potency entry is “inactive”.

Turning to `Cc1ncc(C[n+]2csc(CCOP(=O)(O)OP(=O)(O)O)c2C)c(N)n1`, the Potency entry was “inactive”.

Turning to `Nc1nc(=O)n([C@@H]2CS[C@H](CO)O2)cc1F`, the Potency result was “inactive”.

As to `CCOC(=O)[C@@H](N)CS`, the Potency entry was “inactive”.

As to `OCC(O)CO`, the Potency entry was “inactive”.

As for `O=C1c2ccccc2C(=O)C1c1ccc(F)cc1`, the Potency entry is “inactive”.

For the molecule `O=C(O)COc1ccccc1/C=N/NC(=O)c1ccncc1`, the Potency entry was “inactive”.

With `Cc1cccc(C)c1NC(=O)C1CCCCN1C` (stereo not drawn), the Potency result was “inactive”.

For `CCC(C)[C@@H](N)C(=O)O` (stereo partly drawn), the Potency result was “inactive”.

In the case of `CC(C)(Oc1ccc(C2CCCc3ccccc32)cc1)C(=O)O` (stereo not drawn), the Potency result is “inactive”.

As for `CC(CC=O)CCCC(C)(C)O` (stereo not drawn), the Potency entry was “inactive”.

In the case of `S=C1SCN(Cc2ccccc2)CN1Cc1ccccc1`, the Potency result is “inactive”.

On to `CC(C)Cc1ccc([C@@H](C)C(=O)NS(C)(=O)=O)cc1`, for which the Potency result was “inactive”.

Regarding `COc1cc2c(cc1OC)[C@@H](Cc1cc(OC)c(OC)c(OC)c1)[N+](C)(CCCOC(=O)CC/C=C/CCC(=O)OCCC[N+]1(C)CCc3cc(OC)c(OC)cc3[C@H]1Cc1cc(OC)c(OC)c(OC)c1)CC2` (stereo partly drawn), the Potency entry was “inactive”.

For the molecule `COC(=O)CCC[N+](C)(C)C`, the Potency result was “inactive”.

For `[O]=[Bi][O][Bi]=[O]`, the Potency result was “inactive”.

For `C[C@]12CC[C@@H]3c4ccc(OC(=O)c5ccccc5)cc4CC[C@H]3[C@@H]1CC[C@@H]2O`, the Potency result was “inactive”.

For the molecule `Cc1ccc(C(C)(C)c2ccc(C)cc2)cc1`, the Potency result is “inactive”.

For the molecule `FC(F)OC(Cl)C(F)(F)F` (stereo not drawn), the Potency result was “inactive”.

Take `CC(CCc1ccc(O)cc1)NCC(O)c1ccc(O)cc1` (stereo not drawn): the Potency entry was “inactive”.

`CC1=C(/C=C/C(C)=C/C=C/C(C)=C/C(=O)Oc2c(C)c(C)c3c(c2C)CC[C@@](C)(CCC[C@H](C)CCC[C@H](C)CCCC(C)C)O3)C(C)(C)CCC1`: the Potency entry was “inactive”.

For `O=P(O)(O)OP(=O)(O)OP(=O)(O)O`, the Potency result is “inactive”.

With `CO/N=C(\C(=O)N[C@@H]1C(=O)N2C(C(=O)[O-])=C(C[n+]3cccc4c3CCC4)CS[C@H]12)c1csc(N)n1`, the Potency entry was “inactive”.

As to `CCCCCCCCCCCC(=O)OCC(O)CO` (stereo not drawn), the Potency result is “inactive”.

Turning to `CS(=O)(=O)OCC(O)C(O)COS(C)(=O)=O` (stereo not drawn), the Potency result was “inactive”.

For `CC1=CC(=O)NS(=O)(=O)O1`, the Potency result is “inactive”.

As to `O=C(O)CCCC/C=C(\c1ccccc1)c1cccnc1`, the Potency entry is “inactive”.

Regarding `CCN(CC)C(=S)S`, the Potency result was “inactive”.

Turning to `C[Se]CC[C@H](N)C(=O)O`, the Potency result is “inactive”.

Take `CC(C)[C@H](N)C(=O)OCC(CO)OCn1cnc2c(=O)[nH]c(N)nc21` (stereo partly drawn): the Potency result was “inactive”.
